Measurements reported in ChEMBL document CHEMBL1157539, “Thousands of chemical starting points for antimalarial lead identification” (Nature, 2010).

Legend:
Assay type in all cases: functional
[1] = system: Plasmodium falciparum; test: GSK_TCMDC: Inhibition of Plasmodium falciparum 3D7 in whole red blood cells, using parasite LDH activity as an index of growth. Test compounds present at 2uM
[2] = system: Plasmodium falciparum; test: GSK_TCMDC: Inhibition of Plasmodium falciparum Dd2 in whole red blood cells, using parasite LDH activity as an index of growth. Test compounds present at 2uM
[3] = system: HepG2; test: GSK_TCMDC: Percent inhibition of human HepG2 cell line. Test compounds present at 10uM.

SMILES | Inhibition [1] [%] | Inhibition [2] [%] | Inhibition [3] [%]
Cl.NC(=O)c1cccc(Nc2nccc(Nc3ccc(Oc4cccc5ccccc45)cc3)n2)c1 | 94 | 22 | 0
O=C(Nc1cccnc1)c1cc(-c2cc(Cl)ccc2O)n[nH]1 | 98 | 85 | 7
NC1CCCN(Cc2cccc(-c3ccc(-c4nc5ccccc5[nH]4)s3)c2)C1.O=C(O)C(F)(F)F (stereo not given) | 98 | 88 | 21
COc1c(C2CCN(CCCCNC(=O)c3cc(-c4ccc(Cl)cc4)oc3C)CC2)ccc2c1CCCC2 | 97 | 27 | 93
O=C(Nc1cccnc1)c1cc(-c2cccnc2)nc2ccc(Br)cc12 | 99 | 60 | 9
Fc1ccc2[nH]c(-c3ccc(-c4ccc(CNCCN5CCNCC5)cc4)s3)nc2c1.O=C(O)C(F)(F)F | 96 | 2 | 24
c1ccc2sc(Sc3ncnc4sccc34)nc2c1 | 100 | 100 | 7
Cc1[nH]cc(Br)c(=O)c1-c1ccc(Oc2ccccc2)cc1 | 97 | 96 | 0
CN(C)c1ccc(C2c3[nH]cnc3CCN2C(=O)Nc2cccc([N+](=O)[O-])c2)cc1 (stereo not given) | 98 | 15 | 0
CCN1C(=O)N(CCC(C)C)C2(CCN(Cc3ccc(OC)cc3O)CC2)C1=O | 89 | 77 | 13
Cc1cc(N2CCN(C)CC2)nc2ccc(NC(=O)c3cccc(N(C)C)c3)cc12 | 85 | 23 | 9
FC(F)(F)c1cnc(Sc2nnc(-c3ccco3)o2)c(Cl)c1 | 98 | 97 | 0
O=C(Cn1nc(Br)nc1[N+](=O)[O-])NCC1CCCCC1 | 96 | 57 | 0
O=C(NC(Nc1ccc([N+](=O)[O-])cc1)C(Cl)(Cl)Cl)c1ccc(Cl)cc1 (stereo not given) | 98 | 94 | 21
O=C(/C=C/c1ccc(Cl)c(Cl)c1)N1CCC(CCN2CCC(c3c[nH]c4ccccc34)CC2)CC1 | 100 | 44 | 56
CCCC(=O)c1cnc2c(I)cccc2c1Nc1ccccc1C | 90 | 26 | 7
CC(C)c1ccc(NC(=O)c2ccc(CN3CCCN(Cc4cccc(O)c4)CC3)cc2)cc1.O=C(O)C(F)(F)F | 100 | 58 | 51
COc1ccc2nccc([C@@H](O)CN3CCC(NCc4ccc5cccc(O)c5n4)CC3)c2c1.O=C(O)C(=O)O | 93 | 40 | 10
Cl.Cn1cc(Br)c(-c2cccc(Nc3ccnc4cc(-c5nccs5)ccc34)c2)n1 | 91 | 32 | 37
Cl.O=S(=O)(Nc1cc2c(cc1O)CCN(C1CCC1)CC2)c1ccc(-c2ccc(F)cc2)cc1 | 100 | 99 | 16
Cl.N#Cc1ccc2c(c1)CCN(CCC1CCC(NC(=O)/C=C/c3cccc4cc[nH]c34)CC1)CC2 (stereo not given) | 89 | 29 | 22
Cc1[nH]c(C)c(-c2ccc(-c3ccc(OCC(F)(F)F)cc3)nc2)c(=O)c1Cl | 94 | 96 | 3
COc1ccc(Cl)cc1NC(=O)C(C)Nc1ccc(-c2ccccc2)cc1 (stereo not given) | 91 | 89 | 0
O=C(Cc1cccc2ccccc12)N1CCc2cc3nccc(N4CCN5CCC[C@H]5C4)c3cc21 | 100 | 99 | 3
O=C(NCCSCc1c(F)cccc1Cl)c1cnc2c(c1)nc(-c1c[nH]c(-c3ccccc3)n1)n2CCc1c[nH]cn1 | 93 | 45 | 10

SMILES | Inhibition [1] [%] | Inhibition [2] [%] | Inhibition [3] [%]
CCN(CC)CCCN(C(=O)Nc1ccc(C#N)cc1)c1nc(-c2ccc(F)cc2)cs1 | 99 | 68 | 36
Cl.Oc1ccc(-c2cc(COc3ccccc3C(F)(F)F)c(C3=CCNCC3)cc2COc2ccccc2C(F)(F)F)cc1 | 100 | 62 | 18
CCOc1ccc(C2CCN(CCCCNC(=O)c3ccc(NC(=O)c4ccc(Cl)cc4)cc3)CC2)c(Cl)c1 | 100 | 96 | 32
CCCCN(Cc1cc(Cl)c(OCC)c(OC)c1)c1ccc(C(O)(C(F)(F)F)C(F)(F)F)cc1.O=C(O)C(F)(F)F | 92 | 97 | 5
Cc1cc(N[C@@H](Cc2ccccc2)C(=O)NCc2cccs2)nc(Nc2ccccc2)n1.O=C(O)C(F)(F)F | 96 | 36 | 3
Cc1ccc(-c2cc(C(=O)Nc3ccc(S(=O)(=O)N4CCCCC4)cc3)[nH]n2)c(O)c1 | 97 | 92 | 6
COc1cc(NC(=O)N2CCc3ccc(OCCN4CCCCC4)cc32)cc(C(F)(F)F)c1.O=C(O)C(F)(F)F | 100 | 93 | 9
Cc1ccc([N+](=O)[O-])cc1NC(=O)N(CC(O)c1ccccc1)C1CCCCC1 (stereo not given) | 100 | 98 | 11
Cl.Clc1ccc(OC2CCC(Cn3ccnc3)(c3ccc(Cl)cc3Cl)CC2)c(Cl)c1 (stereo not given) | 98 | 86 | 4
COc1ccc2[nH]c3ccccc3c(=O)c2c1 | 87 | 75 | 0
N#Cc1ccc(N2CCN(Cc3ccc(-c4ccc(-c5nc6cc(C(F)(F)F)ccc6[nH]5)s4)cc3)CC2)nc1.O=C(O)C(F)(F)F | 100 | 73 | 13
COc1ccc(CNCc2ccc(-c3cccc(-c4nc5cccc(C)c5[nH]4)c3)cc2)cc1.O=C(O)C(F)(F)F | 100 | 100 | 69
CN(C)CCOc1cc(NC(=O)c2ccc(-c3ccc(Cl)cc3Cl)cc2)ccc1-c1ccccc1 | 98 | 26 | 45
CC(CN(C)C)C(=O)Nc1cccc(-c2ccc(-c3nc4ccccc4[nH]3)cc2)c1 (stereo not given) | 98 | 25 | 1
CCCCCCN1CCC(NCc2cccc(C#N)c2)CC1.O=C(O)C(F)(F)F | 97 | 9 | 5
CC1(C)N=C(N)N=C(N)N1c1ccc(Br)cc1.Cl | 94 | 4 | 52
CCCN(CC1CC1)c1ncc(-c2cccc(CNCc3ccccc3O)c2)cn1 | 97 | 98 | 15
CS(=O)(=O)CCNCc1nc(-c2ccc3ncnc(Nc4ccc(OCc5ccccc5)c(Cl)c4)c3c2)cs1.Cl | 99 | 55 | 13
CCCCCC1c2[nH]c3ccccc3c2CCN1C(=O)OCc1ccccc1 (stereo not given) | 93 | 68 | 3
O=C(Nc1ccc(C(F)(F)F)cc1)NC1CCN(c2ccnc3ccccc23)CC1.O=C(O)C(F)(F)F | 100 | 62 | 46
CC(=O)N[C@H](C(=O)Nc1ccc(-c2ccc(-c3nc4cc(C(F)(F)F)ccc4[nH]3)cc2)cc1)C(C)C | 88 | 76 | 24
CCS(=O)(=O)O.Cc1cc(NC(=O)NC(=N)N)ccc1Cl | 100 | 15 | 11
Cc1cccc2nc(-c3ccc(-c4cccc(NC(=O)Nc5ccc(Cl)cc5)c4)s3)[nH]c12 | 100 | 52 | 25
NS(=O)(=O)c1ccc(CNc2ccc3ncc(-c4ccc(OC(F)(F)F)cc4)n3n2)cc1 | 97 | 99 | 10
CC1(C)NC(N)=NC(=N)N1OCc1ccc(-c2ccccc2)cc1 | 95 | 97 | 64
